DAX1 inh-1 – inhibitors of DAX1 repression of SF-1 activated StAR promoter. HEK293T StAR-luciferase reporter, SF-1/DAX-1 repression relief. AID 652010. actives 1.1% (n = 370,000). inhibition, % at 6.8 µM;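 active = inhibition above the mean over all tested compounds plus 3 SD, cut at about 3.6% in these data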;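 note: higher inhibition means more luminescence from relief of DAX-1 repression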
DAX1 inh-2 – NR0B1 (DAX1) inhibition; inhibition, % at 6.75 µM; HEK293 Gal4-DAX1 luciferase reporter, luminescence; actives 0.99% (n = 340,000);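 active = inhibition above the mean over all tested compounds plus 3 SD, cut at about 4.2% in these data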;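 note: inhibition shows as a rise in luminescence from relieved DAX1 repression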
Target sequence (P51843 207-470 limits assumed): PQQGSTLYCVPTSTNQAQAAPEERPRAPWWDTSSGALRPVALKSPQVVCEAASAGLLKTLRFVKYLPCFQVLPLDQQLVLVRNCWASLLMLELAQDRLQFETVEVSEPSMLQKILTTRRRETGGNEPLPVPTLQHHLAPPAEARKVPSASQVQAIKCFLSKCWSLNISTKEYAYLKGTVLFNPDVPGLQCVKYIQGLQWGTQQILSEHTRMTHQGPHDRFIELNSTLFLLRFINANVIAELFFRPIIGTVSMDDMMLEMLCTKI
hgDAF12 agonist – activates the H. glycines DAF-12 receptor ligand-binding domain | actives 1.8% (n = 370,000) | activation, % at 6.8 µM | HEK293 GAL4-hgDAF12 UAS-luciferase reporter, agonist luminescence; normalized to butyrate control;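 active = activation above a cutoff set at the mean of all screened compounds plus 3 SD, cut at about 10% in these data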
ssDAF-12 act – activates DAF-12 receptor from parasite S. stercoralis; HEK293 ssDAF-12/GRIP1 lit1-tk-luc reporter, luminescence; % of 3 µM dafachronic acid response; activation, % at 6.8 µM; actives 1% (n = 370,000);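 active = activation above the mean over all tested compounds plus 3 SD, cut at about 0.9% in these data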
hcDAF-12 act – H. contortus DAF-12 activation, primary screen; actives 1.4% (n = 370,000); activation, % at 6.8 µM; HEK293 hcDAF-12 lit1-tk-luc reporter, luminescence; 0% DMSO, 100% Δ7-dafachronic acid;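 active = activation above the mean of all tested compounds plus 3 SD, cut at about 5.5% in these data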
Numbers stand for hits; . = inactive; / = no result given. An excerpt weighted towards active compounds, which were near 4.1% of everything screened.

SMILES | DAX1 inh-1 | DAX1 inh-2 | hgDAF12 agonist | ssDAF-12 act | hcDAF-12 act
N#Cc1ccc(/C=C2\CC3(OC(=O)C4CCCCC4)CCCN2C3)cc1 (stereo unspecified) | . | / | . | . | .
CCC(CC)CN1CCC(CN2C(=O)C(=O)NC[C@@H]2CC(C)C)CC1 | . | / | . | . | .
Cc1[nH]n(-c2cccc(Cl)c2)c(=O)c1C=NCC(C)C | . | 4.3 | . | . | .
CCc1ccc(CNC(=O)C(=O)NCC2CCCO2)cc1 (stereo unspecified) | . | . | . | . | .
Cc1ccc(-c2cnn3c(N4CCOCC4)cc(C)nc23)cc1 | . | 7.6 | . | . | .
O=C(c1cscn1)N1CCC(Oc2cccnc2)CC1 | . | / | . | . | .
COc1ccc(NC(=O)c2cc(-c3cccc(OC)c3)on2)cc1 | . | . | . | . | .
CSCCC(NC(=O)OC(C)(C)C)C(=O)Oc1ccc2c(=O)c(-c3ccc4c(c3)OCCO4)coc2c1 (stereo unspecified) | . | . | 11 | . | 5.7
CC(=O)N1CCN(c2ccc(NC(=O)c3ccccc3)cc2)CC1 | . | 5.8 | . | . | .
CN(C(=O)c1cccc(NC(=O)Cc2ccc(NC(=O)C3CCN(C(=O)c4ccccc4)CC3)cc2)c1)C1CCC1 | . | . | . | 1.2 | .
O=C1N/C(=C/c2ccc(Br)cc2)C(O)=C1C=NCc1ccccc1 | . | . | . | . | 5.6
Cc1ccc(SCC(=O)O/N=C(\N)c2cccc([N+](=O)[O-])c2)cc1 | . | . | . | . | .
COCCNc1nc2c(-c3cccc(C(F)(F)F)c3)nnn2c2ccccc12 | . | . | . | 1.3 | 6.5
CCCCCn1nnnc1C1(C)CN(S(C)(=O)=O)CC(=O)N1Cc1ccco1 (stereo unspecified) | . | / | . | . | .
Cc1ccc(OCc2nc(-c3ccccc3)no2)cc1 | . | 4.8 | . | . | .
COc1ccc(C)cc1-n1nnnc1SCC1CCCO1 (stereo unspecified) | . | . | . | . | .
COc1ccc(N2CCN(Cc3nc4ccccc4n3C)CC2)cc1 | . | . | . | 1.8 | .
CC(=O)CC[C@H]1CC[C@]2(CCCN(S(=O)(=O)c3ccccc3)C2)O1 | . | / | . | . | .
CC(=O)c1c(C)[nH]c(C(=O)Nc2ccc3c(c2)OCCO3)c1C | . | . | 11 | . | .
COc1ccc(-c2noc(-c3ccc4c(c3)OCO4)n2)cc1 | . | . | . | . | .
Clc1cccc(Cc2c(-c3cccc(Br)c3)nc3c4ccccc4ccn23)c1 | . | / | . | . | 6.1
Cc1cccnc1NC(=O)Nc1ccc(Cl)cc1 | . | 4.3 | . | . | .
Cc1ccc(C(C(=O)NC(C)(C)C)N(Cc2ccco2)C(=O)Cn2nnc(-c3cccs3)n2)cc1 (stereo unspecified) | . | . | . | . | .
Brc1cccc(/C=N\n2cnnc2)c1 | . | . | . | . | .
COc1ccc(/C=C2/CN(Cc3ccc(OC)cc3OC)C3=N[C@H](c4ccccc4)CC(=O)N32)cc1 | . | / | . | . | .
SMILES | DAX1 inh-1 | DAX1 inh-2 | hgDAF12 agonist | ssDAF-12 act | hcDAF-12 act
COC(=O)c1ccc(NC(=O)COC(=O)CSc2nc(C)cc(C)n2)cc1 | . | . | . | . | .
O=C(Nc1ccc(-c2cn3ccsc3n2)cc1)C1CC1 | . | . | . | . | .
CC(=O)c1ccc(NC(=O)CSc2nc(N3CCOCC3)nc(N3CCOCC3)n2)cc1 | 4.1 | . | . | . | .
CC(=O)Nc1ccc(/C=N/OCC(=O)Nc2ccc(C)cc2)cc1 | . | . | 12 | . | .
Cc1ccc(NC(=O)CN2CCC(NC(=O)Cc3ccccc3)CC2)c(C)c1 | . | . | . | 1.2 | .
Cc1cccc(NC(=O)c2cc3ccccc3oc2=O)c1 | . | 4.3 | 11 | . | .
Cc1ccnc2nc(C(=O)OCC(=O)N(C)C3CCCCC3)nn12 | . | . | . | . | .
O=C(C[n+]1cccc2ccccc21)c1ccc([N+](=O)[O-])cc1 | . | . | . | 1.3 | .
Cc1ccc2nc(SCC3CCCCO3)[nH]c2c1 (stereo unspecified) | . | . | 12 | . | .
O=c1oc2cc(O)ccc2c2ccccc12 | . | . | . | . | .
COc1ccc(S[C@]2(C(=O)N3CCN(c4ncccn4)CC3)CC(=O)N(c3ccccc3)[C@@H]2c2ccc(OC)cc2)cc1 | . | / | . | . | .
CCCCCCNC(=O)C1CSCCS(=O)(=O)N1Cc1ccc(OC)cc1 (stereo unspecified) | . | / | . | . | .
CSc1nc(Cl)c(Cc2ccc(OCC(C)C)cc2)c(N2CCOCC2)n1 | . | . | . | . | 5.9

Source: PubChem
